Inconclusive results are not listed. A call without a number means that no potency is given here. The source made the active and inactive calls. Unless noted, calls follow the shape of the dose curve; as a rule, active = well fitted curve in the direction sought with a large enough effect; inconclusive = small, poorly fitted or top-dose-only effect, or another doubt; inactive = no such curve, though single readings can be large; an effect the other way counts as inactive or inconclusive.
How the values were obtained:
[1] = target: Atrial natriuretic peptide receptor 2 (Homo sapiens) (UniProt P20594); test: Natriuretic polypeptide receptor (hNpr2) antagonism - Pilot subtype selectivity assay (AID 1347050; calls by dose curve)
Method in brief: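 HEK293 cells expressing hNpr2 and a GloSensor cGMP luciferase sensor, 1500/well, preloaded 2 h with 2% GloSensor reagent, compound 30 min, then 1 nM hNppC for 20 min. Antagonism from luminescence after versus baseline pre-read; LOPAC in 1:5 titrations.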

[2] = NS1 protein of Zika virus - qHTS assay to identify small molecule inhibitors in human HEK 293 cells (AID 1347053); also: series mostly up to about 46 µM; nearly all actives have a fitted effect of over 55% in size
Method in brief: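 Following 20 h seeding, HEK 293 cells took compound, then 1 h later ZIKV MR766 (MOI = 0.5). Incubation ran 24 h at 37 C before TR-FRET detection of NS1; a drop in signal indicates inhibition.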

[3] = target: T1, Tyrosine-protein phosphatase non-receptor type substrate 1 (Homo sapiens) + Leukocyte surface antigen CD47 (Homo sapiens) (UniProt P78324+Q08722); test: CD47-SIRPalpha protein protein interaction - LANCE assay qHTS validation (AID 1347057; active = well fitted curve in the direction sought with a large enough effect in the signal ratio, with a control signal flat, not every such curve was filed as active; the % refers to the signal ratio; also: series mostly up to about 38 µM)
Method in brief: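 First, His-tagged CD47 and Eu-labelled anti-His antibody met the compound for 30 min; next, site-specifically biotinylated SIRPalpha was added for 30 min; finally streptavidin-APC was added before reading the TR-FRET ratio.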

[4] = target: T1, Tyrosine-protein phosphatase non-receptor type substrate 1 (Homo sapiens) + Leukocyte surface antigen CD47 (Homo sapiens); test: CD47-SIRPalpha protein protein interaction - Alpha assay qHTS validation (AID 1347059);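 also: bead proximity luminescence from CD47 binding SIRPalpha after compound preincubation with SIRPalpha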
Method in brief: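 Biotinylated Avi-tagged SIRPalpha (25 nM) preincubated 30 min with compound, then His-tagged CD47 (12.5 nM) added 30 min; AlphaScreen with Ni-NTA acceptor and streptavidin donor beads. PBS pH 7.4, 0.05% IGEPAL, room temperature; 7-point titrations.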

[5] = target: Parathyroid hormone/parathyroid hormone-related peptide receptor (Homo sapiens) (UniProt Q03431); test: qHTS for PTHR1 Agonists: Optimization Screen against the NCGC LOPAC library (AID 1347079);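 also: GloSensor cAMP luminescence in HEK-293 GP2 cells expressing human PTHR1 with IBMX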
Method in brief: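 Agonist readout: GloSensor cAMP luminescence, read after 15 min at room temperature. HEK-293-derived GP2 line carries PTHR1; compounds tested as a titration for 1 hr at 37C in presence of IBMX. M-PTH (1-15) served as control.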

[6] = qHTS of pediatric cancer cell lines to identify multiple opportunities for drug repurposing: Primary screen for TC32 cells (AID 1347089); also: nearly all actives have a fitted effect of over 60% in size
Method in brief: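 Luminescent CellTiter-Glo read-out of metabolically active TC32 cells after 48 h compound exposure. Primary: MIPE 11-point, 0.78 nM–46 µM; NPC 8-point, 0.59 nM–46 µM. Confirmatory: 11-point dilutions.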

[7] = qHTS of pediatric cancer cell lines to identify multiple opportunities for drug repurposing: Primary screen for DAOY cells (AID 1347090); also: series mostly up to about 46 µM; nearly all actives have a fitted effect of over 55% in size
Method in brief: (§1)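 Viability measured as metabolically active cells via CellTiter-Glo luminescence following 48 hours of compound exposure, 11-point dilutions in confirmatory testing. 500-1,000 cells/well plated 5 hours before dosing; controls were DMSO and 2.3 µM bortezomib.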

[8] = qHTS of pediatric cancer cell lines to identify multiple opportunities for drug repurposing: Primary screen for SJ-GBM2 cells (AID 1347091); also: potency is read from the fitted curve at half-maximal effect
Method in brief: as §1

[9] = qHTS of pediatric cancer cell lines to identify multiple opportunities for drug repurposing: Primary screen for A673 cells (AID 1347092); also: nearly all actives have a fitted effect of over 45% in size
Method in brief: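 A673 cells (500-1,000 cells/well in growth media) were pre-incubated 5 h at 37 degrees C, then exposed to compounds for 48 h. Viability was read as CellTiter-Glo luminescence; concentration-response curves came directly from the primary screen.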

[10] = target: T1, Tyrosine-protein phosphatase non-receptor type substrate 1 (Homo sapiens) + Leukocyte surface antigen CD47 (Homo sapiens); test: CD47-SIRPalpha protein protein interaction - HTRF assay qHTS validation (AID 1347058; active = well fitted curve in the direction sought with a large enough effect in the signal ratio, not every such curve was filed as active; the % refers to the signal ratio;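 also: recombinant soluble extracellular CD47 with His tag and biotinylated SIRPalpha domains; series mostly up to about 38 µM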)
Method in brief: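 TR-FRET read (Ch1/Ch2 ratio) of soluble extracellular CD47 and Avi-biotinylated SIRPalpha domains in PBS pH 7.4 with 0.05% IGEPAL; 7-point compound titration. Sequential 30 min room-temperature steps; non-biotinylated SIRPalpha as control inhibitor.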

Chain of Parathyroid hormone/parathyroid hormone-related peptide receptor (Homo sapiens) (Q03431 whole entry, looked up): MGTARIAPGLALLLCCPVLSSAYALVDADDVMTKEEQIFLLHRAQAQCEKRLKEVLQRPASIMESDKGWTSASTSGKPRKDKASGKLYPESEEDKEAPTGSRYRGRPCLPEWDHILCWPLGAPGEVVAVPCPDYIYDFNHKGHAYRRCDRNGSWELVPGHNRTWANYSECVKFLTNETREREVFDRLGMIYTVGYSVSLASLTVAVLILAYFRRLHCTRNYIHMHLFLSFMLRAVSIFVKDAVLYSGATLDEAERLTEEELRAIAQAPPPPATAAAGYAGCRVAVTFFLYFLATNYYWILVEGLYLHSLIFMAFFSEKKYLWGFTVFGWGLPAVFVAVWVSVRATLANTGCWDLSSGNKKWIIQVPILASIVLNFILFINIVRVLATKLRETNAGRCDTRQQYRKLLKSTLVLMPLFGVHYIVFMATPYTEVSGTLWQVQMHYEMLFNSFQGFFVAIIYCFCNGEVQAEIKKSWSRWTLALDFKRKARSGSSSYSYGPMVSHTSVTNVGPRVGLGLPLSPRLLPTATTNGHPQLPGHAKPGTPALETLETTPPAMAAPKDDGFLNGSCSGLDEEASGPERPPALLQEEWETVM
Chain of Atrial natriuretic peptide receptor 2 (Homo sapiens) (P20594 whole entry, looked up): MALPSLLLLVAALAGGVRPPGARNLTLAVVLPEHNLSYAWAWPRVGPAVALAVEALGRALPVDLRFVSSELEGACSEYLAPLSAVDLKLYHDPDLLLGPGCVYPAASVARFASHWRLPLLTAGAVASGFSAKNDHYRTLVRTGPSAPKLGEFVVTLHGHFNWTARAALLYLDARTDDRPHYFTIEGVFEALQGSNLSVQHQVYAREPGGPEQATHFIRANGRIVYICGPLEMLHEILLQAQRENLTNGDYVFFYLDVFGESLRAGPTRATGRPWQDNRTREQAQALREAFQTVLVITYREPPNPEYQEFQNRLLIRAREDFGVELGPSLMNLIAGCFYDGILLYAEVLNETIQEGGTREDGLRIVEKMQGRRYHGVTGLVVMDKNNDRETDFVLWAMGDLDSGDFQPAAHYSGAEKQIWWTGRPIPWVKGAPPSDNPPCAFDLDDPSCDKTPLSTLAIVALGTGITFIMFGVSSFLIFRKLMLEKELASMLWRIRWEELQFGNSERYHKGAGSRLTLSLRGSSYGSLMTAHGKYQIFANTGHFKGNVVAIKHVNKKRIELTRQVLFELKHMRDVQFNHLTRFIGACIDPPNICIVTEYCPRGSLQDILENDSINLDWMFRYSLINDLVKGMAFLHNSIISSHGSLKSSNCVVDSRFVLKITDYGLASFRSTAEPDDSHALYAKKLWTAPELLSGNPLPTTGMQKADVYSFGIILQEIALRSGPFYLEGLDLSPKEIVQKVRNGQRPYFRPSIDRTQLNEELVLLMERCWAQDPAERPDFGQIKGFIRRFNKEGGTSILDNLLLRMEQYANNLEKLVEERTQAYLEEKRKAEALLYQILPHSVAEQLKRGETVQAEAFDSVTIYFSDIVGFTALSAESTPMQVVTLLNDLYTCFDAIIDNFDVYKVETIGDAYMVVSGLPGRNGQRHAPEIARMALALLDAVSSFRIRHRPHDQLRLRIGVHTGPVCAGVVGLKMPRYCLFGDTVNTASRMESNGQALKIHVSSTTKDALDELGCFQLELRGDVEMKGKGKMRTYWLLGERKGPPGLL
T1 sequence (P78324 whole entry, looked up): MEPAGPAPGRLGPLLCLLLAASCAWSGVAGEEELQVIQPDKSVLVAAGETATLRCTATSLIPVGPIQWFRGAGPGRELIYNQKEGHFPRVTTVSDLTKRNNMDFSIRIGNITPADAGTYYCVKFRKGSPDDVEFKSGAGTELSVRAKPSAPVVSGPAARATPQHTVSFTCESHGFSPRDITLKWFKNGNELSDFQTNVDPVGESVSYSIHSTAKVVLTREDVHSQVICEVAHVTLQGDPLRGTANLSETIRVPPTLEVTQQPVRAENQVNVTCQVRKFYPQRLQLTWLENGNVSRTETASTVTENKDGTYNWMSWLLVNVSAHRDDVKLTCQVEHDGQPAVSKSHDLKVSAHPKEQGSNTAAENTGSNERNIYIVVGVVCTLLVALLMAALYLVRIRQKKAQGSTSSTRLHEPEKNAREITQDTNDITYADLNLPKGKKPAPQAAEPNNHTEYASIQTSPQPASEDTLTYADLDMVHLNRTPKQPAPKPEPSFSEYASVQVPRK
T1 sequence (Q08722 whole entry, looked up): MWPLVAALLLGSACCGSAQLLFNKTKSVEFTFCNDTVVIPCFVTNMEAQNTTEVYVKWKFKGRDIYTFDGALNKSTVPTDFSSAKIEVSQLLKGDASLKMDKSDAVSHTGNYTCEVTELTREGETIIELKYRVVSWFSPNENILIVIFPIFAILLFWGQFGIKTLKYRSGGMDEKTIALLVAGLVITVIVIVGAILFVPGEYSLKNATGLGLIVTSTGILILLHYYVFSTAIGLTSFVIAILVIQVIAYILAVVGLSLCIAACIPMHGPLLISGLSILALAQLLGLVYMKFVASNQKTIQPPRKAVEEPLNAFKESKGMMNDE

SMILES | Potency [1] | outcome [2] | outcome [3] | Potency [4] | outcome [5] | Potency [6] | Potency [7] | Potency [8] | Potency [9] | outcome [10]
Cc1cc(C)c(/C=C2\C(=O)Nc3ccccc32)[nH]1 | inactive | inactive | inactive | inactive | inactive | inactive | inactive | inactive | inactive | –
COCCc1ccc(OCC(O)CNC(C)C)cc1 (configuration not stated) | inactive | inactive | – | inactive | inactive | inactive | inactive | inactive | inactive | inactive
COC(=O)[C@H]1[C@H]2C[C@@H]3c4[nH]c5cc(OC)ccc5c4CCN3C[C@H]2C[C@@H](OC(=O)c2cc(OC)c(OC)c(OC)c2)[C@@H]1OC | inactive | inactive | inactive | – | inactive | inactive | – | inactive | – | –
COc1cc(C(=O)OCCCN2CCCN(CCCOC(=O)c3cc(OC)c(OC)c(OC)c3)CC2)cc(OC)c1OC | inactive | inactive | – | inactive | inactive | inactive | inactive | – | – | inactive
CC(=O)OCC1=C(C(=O)O)N2C(=O)[C@@H](NC(=O)Cc3cccs3)[C@H]2SC1 | inactive | inactive | – | inactive | inactive | inactive | inactive | inactive | inactive | inactive
CC(C)[N+](C)(CCOC(=O)C1c2ccccc2Oc2ccccc21)C(C)C | inactive | inactive | – | inactive | inactive | inactive | inactive | inactive | inactive | inactive
CC(C)(C)c1ccc(C(=O)CCCN2CCC(OC(c3ccccc3)c3ccccc3)CC2)cc1 | inactive | inactive | inactive | inactive | inactive | inactive | – | 26.6 µM (active) | – | –
C[C@]12CC[C@@H]3c4ccc(O)cc4C[C@@H](CCCCCCCCCS(=O)CCCC(F)(F)C(F)(F)F)[C@H]3[C@@H]1CC[C@@H]2O (some centres not stated) | inactive | inactive | – | inactive | inactive | inactive | inactive | – | inactive | inactive
CCCN(CCC)C(=O)C(CCC(=O)O)NC(=O)c1ccccc1 (configuration not stated) | inactive | inactive | – | inactive | inactive | inactive | inactive | inactive | inactive | inactive
C[C@@H](O)[C@H]1C(=O)N2C(C(=O)O)=C(SCCN=CN)C[C@H]12 | inactive | inactive | – | inactive | inactive | inactive | inactive | inactive | inactive | inactive

Source: PubChem BioAssay (NCATS)
